7 molecules from PubChem BioAssay (Tox21) can be followed below.

A number with no mark means an inactive call. Results filed as inconclusive are left out. Calls of active or inactive are those of the source. Unless noted, the call rests on the fitted dose curve.

Assay [1] can be described thus: Nuclear factor erythroid 2-related factor 2/antioxidant responsive element (Nrf2/ARE) small molecule agonists: qHTS cell viability counter screen in human keratinocytes (AID 1919968; active means well fitted curve in the direction sought with a large enough effect in the repeat runs; an effect the other way counts as inactive or inconclusive; further: nearly all actives have a fitted effect of over 55% in size). The procedure, abridged: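 Parallel cytotoxicity read: KeratinoSens HaCaT cells, compound treatment 23 h, viability by CellTiter-Fluor fluorescence 1 h post-reagent.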
Background: Quantitative high-throughput screening tests each substance at several concentrations.

Assay [2] is described as follows: Nuclear factor erythroid 2-related factor 2/antioxidant responsive element (Nrf2/ARE) small molecule agonists: luciferase reporter gene qHTS assay in human keratinocytes (AID 1919969). Further: nearly all actives have a fitted effect of over 35% in size. Further: potency means the concentration at half of the fitted maximal effect. For orientation: In a reporter assay the amount or activity of a reporter protein is the signal.
Assay [3] concerns the target Gonadotropin-releasing hormone receptor (Homo sapiens) (UniProt P30968). Put plainly: Human gonadotropin-releasing hormone receptor (GnRHR) small molecule agonists, calcium flux assay in GnRHR-HEK293 cells (AID 1920063). Further: nearly all actives have a fitted effect of over 35% in size. In outline:
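Calcium flux, agonist mode, human GnRHR stably integrated in HEK293; dye 1 h at 37 C before compound; Ex/Em=480/540 kinetic read, 3 min; 15 concentrations, triplicate.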
(Calcium flux is commonly read through the fluorescence of an indicator in the cells.)

Assay [4] deals with KiSS-1 receptor (Homo sapiens) (UniProt Q969F8). Put plainly: Human kisspeptin (KISS1R) small molecule agonists, calcium flux assay in KISS1R-HEK293 cells (AID 1920064; active means well fitted curve in the direction sought with a large enough effect in the repeat runs; an effect the other way counts as inactive or inconclusive). In outline: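 Triplicate 15-concentration series were applied to dye-loaded human KISS1R HEK293 cells, and agonist-evoked calcium fluorescence was captured for 3 min.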
KiSS-1 receptor (Homo sapiens), sequence (Q969F8 whole entry, looked up): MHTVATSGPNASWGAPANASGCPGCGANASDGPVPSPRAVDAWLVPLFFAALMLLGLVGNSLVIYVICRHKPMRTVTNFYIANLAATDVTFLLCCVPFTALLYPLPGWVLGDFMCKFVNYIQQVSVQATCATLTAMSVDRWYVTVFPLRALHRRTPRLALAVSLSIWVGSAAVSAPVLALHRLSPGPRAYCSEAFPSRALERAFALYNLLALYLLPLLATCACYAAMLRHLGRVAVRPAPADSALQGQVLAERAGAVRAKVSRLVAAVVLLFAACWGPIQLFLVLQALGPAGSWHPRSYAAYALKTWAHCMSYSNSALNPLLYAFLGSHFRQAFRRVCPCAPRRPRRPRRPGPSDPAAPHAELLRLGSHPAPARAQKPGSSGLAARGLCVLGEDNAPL
Assay [5] is described as follows: G protein-coupled receptor (GPCR) small molecule agonists, calcium flux assay: HEK293 wild type cell line counter screen (AID 1920065). The procedure, abridged:
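Non-specific calcium responders were flagged by adding DMSO-dissolved compounds to dye-loaded cells and reading 480/540 nm fluorescence each second for 3 min; ATP served as positive control.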

A short description of assay [6]: p53 small molecule agonists, cell-based qHTS assay with human liver microsomes (AID 1963577).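 Further: p53 response element beta-lactamase reporter cells with liver microsomes plus NADPH.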 The procedure, abridged:
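Compounds act here after metabolic activation: human liver microsomes and NADPH, both at 0.5 mg/mL final, were co-added to p53RE-bla cells. Incubation ran 16 h at 37 C, followed by LiveBLAzer detection.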

The nature of assay [7]: p53 small molecule agonists, cell-based qHTS assay with rat liver microsomes: qHTS cell viability counter screen (AID 1963580). Further: nearly all actives have a fitted effect of over 45% in size. In outline: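 Counter screen for cytotoxicity under metabolic activation: rat liver microsomes and NADPH, 0.5 mg/mL final each, added with compounds to p53RE-bla HCT-116 cells; 16 h at 37 C, then ATP luminescence read.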
The nature of assay [8]: p53 small molecule agonists, cell-based qHTS assay: qHTS cell viability counter screen (AID 1963581). Further: nearly all actives have a fitted effect of over 45% in size. In outline:
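Multiplexed with the reporter read, a CellTiter-Glo step (30 min, room temperature) gauges ATP-based viability of HCT-116 p53RE-bla cells after 16 h compound incubation at 37 C.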

In assay [9] the target is 5-hydroxytryptamine receptor 2A (Homo sapiens) (UniProt P28223). Put plainly: 5-hydroxytryptamine receptor 2A (HTR2A) small molecule antagonists, cell-based qHTS assay (AID 1963586). Further: nearly all actives have a fitted effect of over 45% in size. The procedure, abridged:
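CHO cells stably expressing human HTR2A were plated for 18 h at 37 C, then loaded with calcium dye for 1 h. Compounds were preincubated 5 min at room temperature before DOI (4 nM solution) was added. Kinetic fluorescence was read for 3 min.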

Assay [10] has the same target. In words: 5-hydroxytryptamine receptor 2A (HTR2A) small molecule agonists, cell-based qHTS assay (AID 1963587). Further: nearly all actives have a fitted effect of over 30% in size. The procedure, abridged: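 HTR2A-CHO cells, plated 18 h at 37 C/5% CO2, dye-loaded 1 h at 37 C; compounds in DMSO added by pin tool (agonist mode). Intracellular calcium flux read as kinetic fluorescence on FDSS over 2 min at 1 s intervals.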
Assay [11] deals with Muscarinic acetylcholine receptor M1 (Homo sapiens) (UniProt P11229). Put plainly: Cholinergic receptor muscarinic 1 (CHRM1) small molecule antagonists, cell-based qHTS assay (AID 1963588). Further: nearly all actives have a fitted effect of over 40% in size. In outline:
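Compounds were tested at 15 concentrations in three independent runs. Dye-loaded CHRM1-CHO cells were exposed 5 min at room temperature before stimulation by acetylcholine added at 50nM. Intracellular calcium was read kinetically on FDSS for 3 min.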

For assay [12] the target is unchanged. In words: Cholinergic receptor muscarinic 1 (CHRM1) small molecule agonists, cell-based qHTS assay (AID 1963589). Further: nearly all actives have a fitted effect of over 35% in size. In outline: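 qHTS, 15-point titration, 3 independent runs: compounds pin-transferred onto dye-loaded CHRM1-CHO cells (human M1), calcium fluorescence followed every second to detect agonism.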
Assay [13] can be described thus: cAMP Responsive Elements (CRE) small molecule agonists, cell-based qHTS assay (AID 1963590). In outline: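 Quantitative HTS for CRE agonists: HEK 293T CRE-bla cells, overnight plating, 3 h compound incubation at 37 C/5% CO2, then 2 h room-temperature LiveBLAzer B/G FRET substrate loading.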
Assay [14] in a line: cAMP Responsive Elements (CRE) small molecule antagonists, cell-based qHTS assay (AID 1963591; active means well fitted inhibition curve with a large enough effect in the signal ratio in the repeat runs, not every such curve was filed as active; the % refers to the signal ratio). In outline: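 Fluorescence intensity from cleaved LiveBLAzer B/G substrate (2 h, room temperature) quantified CRE-bla activity in HEK 293T cells exposed 3 h to compound with 0.25 uM final NKH477.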
In assay [15] the target is Beta-2 adrenergic receptor (Homo sapiens) (UniProt P07550). Put plainly: Adrenergic beta2 receptor (ADRB2) small molecule antagonists, cell-based qHTS assay (AID 1963592). Further: series mostly up to about 92 µM; nearly all actives have a fitted effect of over 50% in size. The procedure, abridged:
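Assay format: CHO-ADRB2 cells, 18-20hr seeding at 37C/5% CO2, then compound plus 1nM isoproterenol agonist mix for 0.5hr RT. Homogeneous time-resolved fluorescence cAMP detection after 1hr, expressed as 665/615 nm ratio.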

Assay [16] has the same target. In words: Adrenergic beta2 receptor (ADRB2) small molecule agonists, cell-based qHTS assay (AID 1963593).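 Further: CHO cells stably overexpressing human ADRB2.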 In outline:
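CHO cells stably over-expressing ADRB2 were plated overnight at 37C, then dosed with compounds plus a stimulation mix containing 100uM IBMX and 25uM Ro-20-1724 for 0.5hr at room temperature. cAMP was measured by HTRF competition, 1hr.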

Assay [17] deals with D(2) dopamine receptor (Homo sapiens) (UniProt P14416). Put plainly: Dopamine D2 receptor (DRD2) small molecule agonists, cell-based qHTS assay (AID 1963594). Further: nearly all actives have a fitted effect of over 35% in size. The procedure, abridged: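 HEK293 cells stably expressing DRD2 were cultured 24 h at 37 C, then given Ro20-1724 (0.1 mM final) and compounds for 10 min at room temperature. NKH477 (200nM) was then added for 30 min. cAMP was read by HTRF.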
D(2) dopamine receptor (Homo sapiens), sequence (P14416 whole entry, looked up): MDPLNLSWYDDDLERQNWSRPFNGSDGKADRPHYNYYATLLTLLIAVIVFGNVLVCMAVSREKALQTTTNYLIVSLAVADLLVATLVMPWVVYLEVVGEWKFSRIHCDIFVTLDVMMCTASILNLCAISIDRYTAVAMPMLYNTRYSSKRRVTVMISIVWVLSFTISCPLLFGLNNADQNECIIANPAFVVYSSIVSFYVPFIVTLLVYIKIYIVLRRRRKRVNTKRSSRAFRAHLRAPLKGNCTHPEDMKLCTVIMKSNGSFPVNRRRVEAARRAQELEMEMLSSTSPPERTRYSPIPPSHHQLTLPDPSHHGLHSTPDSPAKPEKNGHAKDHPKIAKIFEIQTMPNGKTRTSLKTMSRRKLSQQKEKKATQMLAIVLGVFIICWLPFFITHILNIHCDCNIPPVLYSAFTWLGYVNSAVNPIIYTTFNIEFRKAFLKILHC

Assay [18] shares this target. In words: Dopamine D2 receptor (DRD2) small molecule antagonists, cell-based qHTS assay (AID 1963595; active means well fitted inhibition curve with a large enough effect in the signal ratio in the repeat runs, with a control signal flat; the % refers to the signal ratio). The procedure, abridged: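 Stable D2 receptor HEK293 line, 24 h after seeding. Compound preincubated 10 min, then quinpirole (12 nM) with forskolin analogue NKH477 (200 nM), 30 min, room temperature. Detection by time-resolved FRET of cAMP.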
Assay [19] in a line: p53 small molecule agonists, cell-based qHTS assay (AID 1963582; active means well fitted activation curve with a large enough effect in the signal ratio in the repeat runs, not every such curve was filed as active; the % refers to the signal ratio; further: potency means the concentration at half of the fitted maximal effect). In outline: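 Beta-lactamase reporter cells (p53RE-bla) treated with compounds for 16 h at 37 C; FRET substrate, 2 h, room temperature; fluorescence intensity.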

Muscarinic acetylcholine receptor M1 (Homo sapiens), sequence (P11229 whole entry, looked up): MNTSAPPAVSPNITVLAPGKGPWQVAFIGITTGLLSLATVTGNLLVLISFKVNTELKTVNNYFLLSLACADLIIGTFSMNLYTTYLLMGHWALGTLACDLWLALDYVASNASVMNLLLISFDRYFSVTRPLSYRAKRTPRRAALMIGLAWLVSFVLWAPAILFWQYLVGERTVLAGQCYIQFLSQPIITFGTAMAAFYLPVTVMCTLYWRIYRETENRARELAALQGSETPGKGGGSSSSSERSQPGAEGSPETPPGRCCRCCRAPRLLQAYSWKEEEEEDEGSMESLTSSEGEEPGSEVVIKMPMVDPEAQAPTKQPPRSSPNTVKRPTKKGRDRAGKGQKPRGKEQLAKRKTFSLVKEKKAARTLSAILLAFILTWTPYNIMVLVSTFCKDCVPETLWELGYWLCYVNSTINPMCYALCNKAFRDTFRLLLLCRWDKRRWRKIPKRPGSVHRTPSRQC
Gonadotropin-releasing hormone receptor (Homo sapiens), sequence (P30968 whole entry, looked up): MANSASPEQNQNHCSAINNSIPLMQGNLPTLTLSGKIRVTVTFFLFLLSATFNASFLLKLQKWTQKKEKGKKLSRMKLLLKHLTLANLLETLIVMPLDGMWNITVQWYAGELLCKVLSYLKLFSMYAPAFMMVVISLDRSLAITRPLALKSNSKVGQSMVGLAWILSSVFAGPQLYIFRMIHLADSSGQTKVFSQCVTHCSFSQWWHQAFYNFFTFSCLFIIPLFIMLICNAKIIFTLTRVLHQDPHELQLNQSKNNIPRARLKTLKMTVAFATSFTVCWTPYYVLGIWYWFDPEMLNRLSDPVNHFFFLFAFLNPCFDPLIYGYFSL
5-hydroxytryptamine receptor 2A (Homo sapiens), sequence (P28223 whole entry, looked up): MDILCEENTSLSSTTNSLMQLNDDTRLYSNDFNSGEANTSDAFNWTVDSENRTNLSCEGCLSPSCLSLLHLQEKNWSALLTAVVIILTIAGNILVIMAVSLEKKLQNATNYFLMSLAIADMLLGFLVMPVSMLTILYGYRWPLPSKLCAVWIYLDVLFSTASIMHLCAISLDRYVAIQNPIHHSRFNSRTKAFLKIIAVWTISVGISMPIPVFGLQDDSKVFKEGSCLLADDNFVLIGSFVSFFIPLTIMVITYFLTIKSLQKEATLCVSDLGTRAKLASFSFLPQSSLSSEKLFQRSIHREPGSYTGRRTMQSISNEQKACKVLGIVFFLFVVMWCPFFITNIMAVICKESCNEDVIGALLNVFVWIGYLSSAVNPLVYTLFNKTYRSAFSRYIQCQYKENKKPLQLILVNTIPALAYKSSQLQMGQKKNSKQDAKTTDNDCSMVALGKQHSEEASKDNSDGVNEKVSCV
Beta-2 adrenergic receptor (Homo sapiens), sequence (P07550 whole entry, looked up): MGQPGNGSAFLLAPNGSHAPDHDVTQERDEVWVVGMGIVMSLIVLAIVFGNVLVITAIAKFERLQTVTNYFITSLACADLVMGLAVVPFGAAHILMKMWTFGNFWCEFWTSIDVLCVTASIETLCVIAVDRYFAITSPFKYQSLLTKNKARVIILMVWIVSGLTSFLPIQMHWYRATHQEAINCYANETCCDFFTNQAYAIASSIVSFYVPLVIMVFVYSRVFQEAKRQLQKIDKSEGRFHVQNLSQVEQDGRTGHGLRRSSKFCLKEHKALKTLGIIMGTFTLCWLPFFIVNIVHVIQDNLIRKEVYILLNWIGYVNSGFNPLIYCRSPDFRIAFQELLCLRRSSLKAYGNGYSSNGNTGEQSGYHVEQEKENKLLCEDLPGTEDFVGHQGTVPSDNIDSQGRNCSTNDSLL

`OCC(O)[C@@H](O)[C@H](O)[C@H](O)CO[C@H]1O[C@H](CO)[C@@H](O)[C@H](O)[C@H]1O` (stereo not given in full): the Potency entry in assay [1], in assay [2], in [3], in assay [6], in assay [7] and in [8] was “inactive” each time. In addition, the Potency entry in assay [9], in assay [10], in assay [11], in assay [12], in [13] and in [14] was “inactive” in each case. Also, the Potency entry in [15], in [16], in assay [17] and in [18] was “inactive” each time. Also, the result in assay [4] and in assay [5] was inactive.
In the case of `CCOC(=O)CC(=O)c1cc(F)c(Cl)nc1Cl`, the Potency result in assay [1], in [2], in assay [3], in assay [6], in [7] and in assay [8] was “inactive” throughout. Besides, the Potency result in assay [19], in [10], in assay [11], in assay [12], in assay [13] and in assay [14] was “inactive” throughout. The Potency entry in assay [15], in [16], in assay [17] and in [18] was “inactive” each time. For the same molecule, the outcome in [4] and in [5] was inactive.
As for `O=C1c2ccccc2C(=O)C1c1nc2ccccc2c(Br)c1O`, the Potency entry in assay [1], in assay [3], in assay [6], in [7], in [8] and in [19] was “inactive” in each case. Further, the Potency result in assay [9], in [10], in assay [11], in [12], in assay [15] and in assay [16] was “inactive” throughout. In addition, the Potency entry in assay [17] and in assay [18] was “inactive” throughout. In [2], the Potency was 24.3 µM (active). Further, the result in [4] and in assay [5] was inactive.
Turning to `N=c1ccn2c(n1)O[C@H]1[C@H](O)[C@@H](CO)O[C@H]12`, the Potency entry in assay [1], in [2], in assay [3], in [6], in assay [7] and in [8] was “inactive” throughout. Moreover, the Potency entry in assay [9], in assay [10], in assay [11], in assay [12], in assay [13] and in assay [15] was “inactive” throughout. The Potency result in assay [17] and in assay [18] was “inactive” in each case. Also, the result in assay [4] and in [5] was inactive. Moreover, the Potency in [19] was 1.45 µM (active).
For the molecule `CC(=O)CCc1ccc(O)cc1`, the Potency entry in assay [1], in assay [2], in assay [3], in assay [6], in assay [7] and in [8] was “inactive” each time. In addition, the Potency entry in [19], in assay [10], in assay [11], in [12], in [13] and in assay [14] was “inactive” throughout. Besides, the Potency result in assay [15], in assay [17] and in assay [18] was “inactive” each time. In addition, the result in assay [4] and in assay [5] was inactive.
For the molecule `C=C(C)CCCC(C)CCO` (stereo not given), the Potency entry in [1], in assay [2], in assay [3], in [6], in assay [7] and in [8] was “inactive” each time. The Potency result in [19], in [9], in [10], in assay [11], in assay [13] and in [14] was “inactive” throughout. Also, the Potency result in [15], in assay [17] and in assay [18] was “inactive” in each case. Moreover, the outcome in assay [4] and in [5] was inactive.
As to `CCCCCCCCCCCCCCCCC(=O)O`, the Potency result in [1], in assay [2], in [3], in assay [6], in assay [7] and in assay [8] was “inactive” each time. Besides, the Potency entry in assay [19], in assay [9], in assay [10], in assay [11], in assay [13] and in [15] was “inactive” throughout. Besides, the Potency result in assay [17] and in assay [18] was “inactive” each time. Further, the outcome in assay [4] and in [5] was inactive.
